Screening results (PubChem BioAssay)
Compounds with a hit are over-represented: about 22% of the library has one in this group of screens.
CHX counter: counter-screen hit for Shiga toxin inhibitors, cycloheximide; cell reporter, cycloheximide protein synthesis inhibition counterscreen; max response, %; 300,000 tested, 12% active; in the data active = max response mostly above about 13%, no sharp cut-off; inactive = mostly below about 14%; also: read at 38.3 µM for the half of the compounds with a filed dose
LmPK inh: LmPK (Leishmania mexicana) enzyme inhibition. purified LmPK, Kinase-Glo ATP luminescence, 1 h. Potency, µM (doses to about 57.5 µM), hits mostly inhibitors. 290,000 tested, 0.37% active. Q27686
Target sequence (Q27686 whole entry, looked up): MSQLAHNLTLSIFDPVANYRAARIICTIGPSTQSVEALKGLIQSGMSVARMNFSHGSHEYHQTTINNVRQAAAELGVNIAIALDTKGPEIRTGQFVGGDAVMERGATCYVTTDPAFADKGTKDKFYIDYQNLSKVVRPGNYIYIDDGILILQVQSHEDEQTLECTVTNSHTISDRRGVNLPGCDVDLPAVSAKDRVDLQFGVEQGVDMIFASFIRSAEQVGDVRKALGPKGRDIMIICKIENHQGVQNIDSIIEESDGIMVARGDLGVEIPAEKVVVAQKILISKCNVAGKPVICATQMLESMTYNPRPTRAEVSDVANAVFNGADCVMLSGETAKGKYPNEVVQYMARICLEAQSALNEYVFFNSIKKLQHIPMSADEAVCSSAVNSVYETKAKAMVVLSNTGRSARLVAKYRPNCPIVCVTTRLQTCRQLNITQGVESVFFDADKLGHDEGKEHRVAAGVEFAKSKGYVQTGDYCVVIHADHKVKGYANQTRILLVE
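0.1 nM LmPK, 0.5 mM PEP, 0.1 mM ADP; 50 mM imidazole pH 7.2, 7 mM MgCl2, 50 mM KCl; 1 h RT. Kinase-Glo luminescence readout, normalized to no-enzyme (full inhibition) and uninhibited wells.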
Shiga inhibitor: Shiga toxin inhibition | Vero cells, Shiga toxin protein synthesis inhibition reporter | 290,000 tested, 9.2% active | AID 2315 | inhibition, % at 38.7 µM; in the data active = inhibition mostly above about 28%, no sharp cut-off; inactive = mostly below about 43%
Pf growth 48h: P. falciparum growth inhibition at 48 hours (one generation); P. falciparum luciferase growth in erythrocytes, 48 h; Potency, µM (highest dose often 28.7 µM), actives largely listed as inhibitors; 310,000 tested, 5.9% active; AID 504832
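A one-generation exposure of luciferase-tagged malaria parasites in RPMI 1640/Albumax erythrocyte culture, 37 C and 5% CO2. Inhibition is inferred from decreased luminescence after adding detection reagent.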
Pf growth 96h: P. falciparum growth inhibition at 96 hour, primary screen for plastid delayed-death inhibitors; Potency, µM (top dose mostly 28.7 µM), most hits filed as inhibitors; AID 504834; P. falciparum luciferase reporter growth, 96 h; 320,000 tested, 6.9% active
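Infected RBCs, 2% Hct / 0.05% parasitemia final; luciferase-reporter P. falciparum; cpd 96 h, 37 C, 5% CO2; luciferase detection reagent; luminescence.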
A number is an active result; 0 = inactive; ? = inconclusive; - = no result given; ! = not confirmed by another sample; [ ] = dose if it differs, or a comment. Unless noted, calls follow the shape of the dose curve; as a rule, active = well fitted inhibition curve with a large enough effect; inconclusive = small, poorly fitted or top-dose-only effect, or another doubt; inactive = no such curve, though single readings can be large or run the other way.

SMILES | CHX counter | LmPK inh | Shiga inhibitor | Pf growth 48h | Pf growth 96h
Cc1ccc(S(=O)(=O)N/N=C/c2ccc(C(=O)O)cc2)cc1 | 0 | 0 | 0 | 0 | 11.7µM
O=C(NCCCn1ccnc1)c1nn2c(C(F)(F)F)cc(-c3ccccc3)nc2c1Cl | 0 | 0 | 0 | 15µM | 0
CCN(CC)CCN1C(=O)C(O)=C(C(=O)c2cccs2)C1c1ccccn1 (stereo not drawn) | 20 | 0 | 0 | - | 0
Nc1nnc(-c2ccc(Cl)cc2)o1 | 0 | 0 | 0 | ? | 0
Cn1c(=O)cc(SCC(=O)NCC2COc3ccccc3O2)c2ccccc21 (stereo not drawn) | 0 | 0 | 0 | 0 | 2.9µM
COc1cccc(-c2cccc(NC(=O)C3CCN(Cc4nccs4)CC3)c2)c1 | 0 | 0 | 0 | 0 | ?
Cc1ccc(NC(=O)CCCNC(=O)c2ccc(Cl)cc2)nc1 | 29 | 0 | 63 | 0 | 0
CN(C(=S)NC(=O)C1CC1)c1ccc(O)cc1 | - | - | - | 0 | 0
Cc1nc([N+](=O)[O-])c(Sc2nc3ccccc3n2C)n1Cc1ccccc1 | 0 | 0 | 0 | ? | ?
CCCc1cc(=O)oc2c(C)c(OCC(=O)NC3CCN(Cc4ccccc4)CC3)ccc12 | 0 | 0 | 0 | ? | 13µM
Cc1[nH]n(-c2ccccc2)c(=O)c1N=Nc1c(Cl)cccc1Cl | 0 | 0 | 0 | 0 | ?
COC(=O)c1ccccc1NC(=O)Nc1cccc(C)n1 | 0 | 0 | 0 | 0 | ?
Nc1nnc(SCCCC(=O)c2ccc(Br)cc2)s1 | 57.7 | 0 | 66.5 | 0 | 0
COC(CNS(=O)(=O)c1ccc(S(=O)(=O)NC2CC2)cc1)OC | 0 | 0 | 0 | 0 | 0
Cc1ccc(NC(=O)CCNC(=O)c2ccc(Br)cc2)nc1 | 18 | 0 | 56 | 0 | 0
O=C(CSc1nc2ccccc2[nH]1)c1ccc2c(c1)OCO2 | 57 | 0 | 91 | 0 | ?
Cc1ccc(N2NC(=O)/C(=C\c3cc4c(cc3[N+](=O)[O-])OCO4)C2=O)cc1C | 0 | 0 | 0 | 10.4µM | 0
Cc1cc(NC(=O)/C=C/c2ccccc2)c(C(C)C)cc1O | 0 | 0 | 0 | ? | 0
O=C1NC(=Nc2ccccc2)/C(=C/c2ccco2)S1 | 0 | 0 | 0 | ? | ?
CC(C)N(CCn1c(SCC(=O)Nc2cccnc2Cl)nc2ccccc2c1=O)C(C)C | - | - | - | ? | 5.86µM
CCn1c(=NC(=O)c2ccc(S(=O)(=O)N(C)C)cc2)sc2cccc(OC)c21 | 0 | 0 | 0 | 8.3µM | ?
CCOc1ccc(CN2CCC(C(=O)Nc3cccc(-c4ccn[nH]4)c3)CC2)cc1Cl | 23.9 | 0 | 43.0 | ? | ?
Cc1ccc(C2=NN(C(=O)CNCCO)C(c3cccs3)C2)cc1 (stereo not drawn) | 42.4 | 0 | 0 | ? | ?
NNc1nc2ccc(F)cc2s1 | 78 | 0 | 136 | 0 | 0
CC(=O)C1=C(C)NC(SCC(=O)c2ccccc2)=C(C#N)C1c1ccco1 (stereo not drawn) | 0 | 0 | 0 | ? | ?
SMILES | CHX counter | LmPK inh | Shiga inhibitor | Pf growth 48h | Pf growth 96h
CCN(CC)C(=O)Cn1cc(C(=O)C(=O)N(C)C2CCN(C)CC2)c2ccccc21 | 0 | 0 | 0 | 0 | 0
CC(C)c1ccc(S(=O)(=O)c2cc3cc(Br)ccc3oc2=O)cc1 | 0 | 0 | 0 | 0 | 0
Cc1cc(NC2CCCCC2)nc(-c2ccccc2O)n1 | 14.7 | 0 | 0 | ? | 0
CCC1=C2CC[C@H]3C(=O)N(CC)C(=O)[C@H]3[C@H]2[C@@]2(Cc3ccccc3)C(=NCc3ccccc3)OC(=O)N2C1=O | 0 | 0 | 0 | ? | ?
COc1ccc(C(=O)N/N=C/c2c(CO)cnc(C)c2O)cc1 | 0 | 0 | 0 | ? | ?
CCCCn1c(N)c(N(CC)C(=O)c2ccc(C#N)cc2)c(=O)[nH]c1=O | 0 | 0 | 0 | 0 | 0
CCN(CC)S(=O)(=O)c1ccc2oc(C(=O)NCc3ccc(C)cc3)c(C)c2c1 | 0 | 0 | 0 | 9.28µM | -
CC(C)C(=O)Nc1ccc(NC(=O)c2ccc(COc3ccccc3)cc2)cc1 | 0 | 0 | - | 0 | ?
CC(=O)N/C(=C\c1ccccc1)C(=O)OCc1cccc(S(=O)(=O)N(C)C)c1 | 0 | 0 | 0 | ? | ?
O=C(Cn1cnc2ccccc2c1=O)c1ccc(Br)cc1 | 28 | 0 | 45 | 0 | ?
Cc1cccc(C)c1NC(=O)CN(C)C(=O)c1ccc(-c2cccc(C(F)(F)F)c2)o1 | - | - | - | 12µM | ?
CCOc1ccc(C2CC(c3cccc(Cl)c3)n3nc(N)nc3N2)cc1 (stereo not drawn) | 0 | 0 | 0 | 0 | 3.7µM
COc1ccc(NC(=O)CC2C(=O)N(c3cccc(OC)c3)C(=O)N2Cc2ccco2)cc1 (stereo not drawn) | 0 | 0 | 0 | 0 | 9.3µM
O=C(Cc1ccc(-n2cccc2)cc1)NC1CCCCCC1 | 0 | 0 | 0 | 0 | 14.7µM
CCC(CC)CN1C(Nc2ccccc2)=NC[C@@H]1CC(C)C | 0 | 0 | 0 | ? | 0
CCc1nc(CN(C)C(=O)C2CCC(=O)N(CCc3cccc(F)c3)C2)no1 (stereo not drawn) | 21.9 | 0 | 0 | 0 | 0
O=S(=O)(c1cccc2nsnc12)N1CCCCC1 | 0 | 0 | 0 | 0 | 8.3µM
CCNC(=O)NC(=O)COC(=O)c1ccccc1SCC(=O)NC(=O)NCC | 62.6 | ? | 0 | 0 | ?
COc1ccc(/C=N/NC(=O)c2ccncc2)cc1OC | 0 | 0 | 0 | 0 | 0
CCOc1ccccc1N1CC(C(=O)N(Cc2nnc(-c3ccccc3Cl)o2)C2CC2)CC1=O (stereo not drawn) | - | - | - | ? | 9.3µM
CCOC(=O)Cn1cc(/C=C/[N+](=O)[O-])c2ccccc21 | 0 | 0 | 0 | ? | 0
CCN1CCN(Cc2ccc(NC(=O)c3ccc(C)c(NC(=O)C(=O)c4c[nH]c5ccccc45)c3)cc2C(F)(F)F)CC1 | 0 | 0 | 0 | 0.37µM | 0.41µM
COCCn1c(SCC(=O)Nc2ccccc2OC)nc2ccccc2c1=O | 0 | 0 | 0 | 0 | 0
CCCNC(=O)c1cn(CC)c2cc(N3CCN(C(=O)c4ccco4)CC3)c(F)cc2c1=O | 0 | 0 | 0 | ? | 3.29µM
CCN(CC)S(=O)(=O)c1ccc(/C=C/C(=O)O)cc1 | 0 | 0 | 0 | 0 | 0
SMILES | CHX counter | LmPK inh | Shiga inhibitor | Pf growth 48h | Pf growth 96h
O=C(NNC(=S)Nc1cccc2ccccc12)c1cccc(Br)c1 | 0 | 0 | 0 | - | 0
COCc1c(C(=O)OCC(=O)NCCc2ccc(S(N)(=O)=O)cc2)oc2ccccc12 | - | - | - | 0 | 0
COc1ccc(C2C(C(=O)c3ccco3)=C(O)C(=O)N2CC2CCCO2)cc1OC (stereo not drawn) | 0 | 0 | 0 | 0 | 0
CC(C)CNC(=O)c1cc(-c2ccc3c(c2)OCO3)on1 | 39 | 0 | 74 | 0 | 0
O=C1NC(=O)C(Cc2c[nH]c3ccccc23)N1 (stereo not drawn) | 0 | 0 | 0 | 0 | 0
N#CCCN(C(=O)COC(=O)CNS(=O)(=O)c1ccc2ccccc2c1)c1ccccc1 | - | - | - | 0 | 0
